Reference: PubChem BioAssay AID1159580 (chemical genetic matrix, 2015)
In all, about 5,500 compounds went through this assay and about 2,000 (36%) were called active. About 18% were inconclusive and are not listed. Rule as the data show it: active = normalized growth mostly below about 0.91 (no sharp cut-off); inconclusive = no clear call, values can overlap the other calls; inactive = mostly above about 0.92. This is one part of the list.

Experiment: chemical genetic growth profiling, strain panel (AID 1159580);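 also: tested at 20 µM; growth read once vehicle control cultures reached saturation at 30 °C; 1 = growth at the plate median or of vehicle wells; lower values mean less growth of the strain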
Details: S. cerevisiae deletion strains, growth OD

Measured: normalized growth

CCCCC(CC)CN1CN(CC(CC)CCCC)CC(C)(N)C1 (stereo not drawn)
inactive: locus YDL185W, strain tfp1, hits give low values 1.02 | locus YGL078C, strain dbp3, hits give low values 1 | locus YIL125W, strain kgd1, hits give low values 1.01
active: locus YAL013W, strain DEP1, hits give low values 0.14 | locus YAL021C, strain ccr4, hits give low values 0.0639 | locus YAL026C, strain drs2, hits give low values 0.0615 | locus YAL030W, strain snc1, hits give low values 0.0534 | locus YBL061C, strain skt5, hits give low values 0.0552 | locus YBR009C, strain hhf1, hits give low values 0.0618 | locus YBR021W, strain FUR4, hits give low values 0.168 | locus YBR023C, strain chs3, hits give low values 0.0607 | locus YBR171W, strain sec66, hits give low values 0.0721 | locus YBR229C, strain ROT2, hits give low values 0.816 | locus YBR231C, strain swc5, hits give low values 0.0597 | locus YBR279W, strain paf1, hits give low values 0.088 | locus YCL011C, strain gbp2, hits give low values 0.0548 | locus YCL016C, strain dcc1, hits give low values 0.0625 | locus YCL029C, strain bik1, hits give low values 0.573 | locus YCL061C, strain MRC1, hits give low values 0.062 | locus YCL069W, strain vba3, hits give low values 0.0607 | locus YCR088W, strain abp1, hits give low values 0.0577 | locus YDL005C, strain med2, hits give low values 0.0691 | locus YDL035C, strain GPR1, hits give low values 0.329 | locus YDL040C, strain nat1, hits give low values 0.055 | locus YDL074C, strain BRE1, hits give low values 0.228 | locus YDL101C, strain DUN1, hits give low values 0.417 | locus YDL134C, strain PPH21, hits give low values 0.58 | locus YDL192W, strain arf1, hits give low values 0.0997 | locus YDR001C, strain nth1, hits give low values 0.0567 | locus YDR069C, strain doa4, hits give low values 0.0614 | locus YDR101C, strain arx1, hits give low values 0.573 | locus YDR137W, strain rgp1, hits give low values 0.111 | locus YDR150W, strain NUM1, hits give low values 0.801 | locus YDR159W, strain sac3, hits give low values 0.0869 | locus YDR162C, strain NBP2, hits give low values 0.233 | locus YDR195W, strain ref2 0.116 | locus YDR297W, strain sur2, hits give low values 0.0539 | locus YDR318W, strain mcm21, hits give low values 0.471 | locus YDR334W, strain swr1, hits give low values 0.0598 | locus YDR335W, strain msn5, hits give low values 0.0571 | locus YDR388W, hits give low values 0.15 | locus YDR392W, strain spt3, hits give low values 0.0725 | locus YDR502C, strain sam2, hits give low values 0.401 | locus YEL003W, strain gim4, hits give low values 0.0521 | locus YEL037C, strain rad23, hits give low values 0.0554 | locus YEL061C, strain CIN8 (second series), hits give low values 0.0574 | locus YEL061C, strain CIN8, hits give low values 0.472 | locus YER015W, strain faa2, hits give low values 0.0593 | locus YER016W, strain bim1, hits give low values 0.0563 | locus YER110C, hits give low values 0.627 | locus YER111C, strain swi4, hits give low values 0.0661 | locus YER155C, strain BEM2 (second series), hits give low values 0.0846 | locus YER155C, strain BEM2, hits give low values 0.425 | locus YER167W, strain BCK2, hits give low values 0.55 | locus YFR010W, strain ubp6, hits give low values 0.0701 | locus YGL086W, strain mad1, hits give low values 0.283 | locus YGL167C, strain pmr1, hits give low values 0.0684 | locus YGL173C, strain kem1, hits give low values 0.0624 | locus YGL227W, strain vid30, hits give low values 0.0601 | locus YGL240W, strain doc1, hits give low values 0.0704 | locus YGL248W, strain PDE1, hits give low values 0.633 | locus YGL253W, strain hxk2, hits give low values 0.0538 | locus YGR078C, strain PAC10, hits give low values 0.469 | locus YGR135W, strain pre9, hits give low values 0.381 | locus YGR229C, strain SMI1, hits give low values 0.0664 | locus YGR252W, strain gcn5, hits give low values 0.224 | locus YHR013C, strain ard1, hits give low values 0.124 | locus YHR027C, strain rpn1, hits give low values 0.0601 | locus YHR030C, strain SLT2, hits give low values 0.133 | locus YHR079C, strain IRE1 (second series), hits give low values 0.573 | locus YHR094C, strain hxt1, hits give low values 0.911 | locus YHR129C, strain ARP1, hits give low values 0.716 | locus YHR142W, strain chs7, hits give low values 0.077 | locus YHR200W, strain rpn10, hits give low values 0.214 | locus YIL066C, strain RNR3, hits give low values 0.45 | locus YIL073C, strain SPO22, hits give low values 0.364 | locus YIR030C, strain dcg1, hits give low values 0.651 | locus YJL092W, strain hpr5, hits give low values 0.0575 | locus YJL095W, strain BCK1 (second series), hits give low values 0.0537 | locus YJL095W, strain BCK1, hits give low values 0.188 | locus YJL115W, strain asf1, hits give low values 0.068 | locus YJL129C, strain trk1, hits give low values 0.083 | locus YJL134W, strain LCB3, hits give low values 0.918 | locus YJL154C, strain vps35, hits give low values 0.0563 | locus YJL164C, strain tpk1, hits give low values 0.0598 | locus YJL166W, strain qcr8, hits give low values 0.0595 | locus YJL168C, strain set2, hits give low values 0.826 | locus YJL187C, strain SWE1 (second series), hits give low values 0.513
